Out of some 420,000 compounds screened, about 64,000 (15%) were called active. About 27% were inconclusive and are not listed. Calls follow the shape of the dose curve; as a rule, active = well fitted inhibition curve with a large enough effect; inconclusive = small, poorly fitted or top-dose-only effect; inactive = flat fitted curve, though single readings scatter. The list is a sample of the results.

Experimental findings from PubChem BioAssay AID686978 (National Center for Advancing Translational Sciences (NCATS), 2013) are described below.
% is scaled to controls: 0 for no effect and ±100 for the full control effect; potency is read from the fitted curve at half-maximal effect.

The nature of the test: qHTS for Inhibitors of human tyrosyl-DNA phosphodiesterase 1 (TDP1): qHTS in cells in absence of CPT. Also: nearly all actives have a fitted effect of over 55% in size. The following applies: DT40 Tdp1-/- hTDP1 cells, no CPT, ATP luminescence, 48 h; activity change, negative = growth inhibition: at 46.2 µM (top of the series). An outline of the steps:
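DT40 Tdp1-/-;hTDP1 cells, no CPT (DMSO vehicle only), 400 cells/well; compounds pin-transferred; ≥48 hr, 37 °C; CellTiter-Glo 30 min RT dark, luminescence read.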
In general terms: Quantitative high-throughput screening tests each substance at several concentrations.
Turning to `COc1ccc2c(c1)cc1n2CCN=C1NN`, the “activity change, negative = growth inhibition” value is -25.9% (inactive).

Turning to `C=CCC1(C#N)C(=S)NC(C)=C(C(=O)OCC)C1c1ccccc1` (centres undefined), the Potency is 29.1 µM (active).

As to `COc1cccc(CN(C)CC(O)COC(c2ccccc2)c2ccccc2C)c1` (centres undefined), the Potency is 16.4 µM (active).

Regarding `COc1ccc(N(CC(=O)Nc2ccc(F)c(F)c2)S(=O)(=O)c2c(C)[nH]c(=O)[nH]c2=O)cc1`, the “activity change, negative = growth inhibition” value is 12.9% (inactive).

As for `CCc1nc(SCC(=O)NNC(=O)c2ccc(C)cc2)c2ccccc2n1`, the “activity change, negative = growth inhibition” value was -19.2% (inactive).

As for `O=C(Cn1cnc([N+](=O)[O-])n1)NCCc1ccccc1`, the “activity change, negative = growth inhibition” value was 2.11% (inactive).

As to `COc1ccc(S(=O)(=O)N(C)CC(=O)N2CCCC2)cc1`, the “activity change, negative = growth inhibition” value is 4.23% (inactive).

Consider `Cc1cc(C)cc(NC(=O)Cn2c(=O)c3ccccc3n3nncc23)c1`, for which the “activity change, negative = growth inhibition” value is 8.04% (inactive).

Consider `O=C(CSc1ccc(Cl)cc1)NC1CC1`, for which the “activity change, negative = growth inhibition” value is -18.7% (inactive).

For `CCCCc1cc2c(s1)CCCC/C2=N/O`, the “activity change, negative = growth inhibition” value was -9.17% (inactive).

For the compound `O=C(Cc1ccccn1)c1ccc(O)cc1O`, the “activity change, negative = growth inhibition” value was -10.7% (inactive).

In the case of `Cc1cc2c(cc1C)[n+](C)cn2CC(O)COCC1CC=CCC1` (centres undefined), the Potency was 1.84 µM (active).

As for `Cc1cccc(C)c1NC(=O)CSc1nc2c([nH]1)c(=O)n(C)c(=O)n2C`, the “activity change, negative = growth inhibition” value was -17.3% (inactive).

Regarding `COCc1c(C(=O)OCC(=O)Nc2ccc(OC(F)F)cc2)oc2ccccc12`, the “activity change, negative = growth inhibition” value is -2.1% (inactive).

Turning to `CCc1c(O)nc(SCC(=O)Nc2ccccc2)n(C(C)CC)c1=O` (centres undefined), the “activity change, negative = growth inhibition” value was -22.4% (inactive).

Consider `COc1cccc(C(=O)Oc2cc(C)[nH]c(=O)c2[N+](=O)[O-])c1`, for which the “activity change, negative = growth inhibition” value was -8.65% (inactive).

As for `COc1ccc2c(CC(=O)OCC(=O)Nc3ccccc3[N+](=O)[O-])coc2c1`, the “activity change, negative = growth inhibition” value is -18% (inactive).

On to `Cc1ccnc(NS(=O)(=O)c2ccc(NC(=O)c3oc4ccccc4c3C)cc2)n1`, for which the “activity change, negative = growth inhibition” value was 0.414% (inactive).

In the case of `Cc1cc(C)c(NC(=O)CSc2nc3nccnc3c(=O)n2CCc2c[nH]c3ccccc23)c(C)c1`, the “activity change, negative = growth inhibition” value is 0.0247% (inactive).

As for `C[C@@H]1C(c2ccc(F)cc2)=NN(c2ccc(Br)cc2)[C@H]1C(=O)N1CCOC1=O`, the Potency was 20.6 µM (active).

For `COc1c(C)cc(C(=O)C2CCCN(S(=O)(=O)c3c(C)noc3C)C2)cc1C` (centres undefined), the Potency was 16.4 µM (active).

In the case of `CCOC(=O)c1c(-c2ccccc2)oc2cc(Br)c(O)cc12`, the “activity change, negative = growth inhibition” value was -13.2% (inactive).

For the compound `Cc1nn(CC(=O)Nc2ccc(C#N)cc2)c(C)c1[N+](=O)[O-]`, the “activity change, negative = growth inhibition” value is -29.6% (inactive).

As for `O=C(CSc1nc2nccnc2c(=O)n1Cc1cccs1)Nc1ccccc1F`, the “activity change, negative = growth inhibition” value is -23.8% (inactive).

Consider `CCCCN(C)CCCNC(=O)CN1N=C(c2ccc(OC)cc2)CCC1=O`, for which the “activity change, negative = growth inhibition” value is -10% (inactive).

In the case of `CC1CN(C(=O)c2cc(COc3c(F)cccc3F)on2)CCN1C` (centres undefined), the “activity change, negative = growth inhibition” value was -0.627% (inactive).

Turning to `Cc1ccc(-c2csc(NC(=O)c3cnccn3)n2)cc1C`, the “activity change, negative = growth inhibition” value is -9.21% (inactive).

`Cc1ccc(OCC(=O)Nc2nnc(-c3ccco3)s2)cc1`: the “activity change, negative = growth inhibition” value was 1.93% (inactive).

Turning to `COc1ccc(C(=O)COC(=O)CNC(=O)c2cccs2)cc1Br`, the “activity change, negative = growth inhibition” value is 2.17% (inactive).

For the compound `CCOC(=O)c1cnc(SCC(=O)NCc2ccco2)nc1N`, the “activity change, negative = growth inhibition” value is -5.27% (inactive).

In the case of `O=C1CS(=O)CN1c1ccc(Oc2ccccc2)cc1` (centres undefined), the “activity change, negative = growth inhibition” value is -20.1% (inactive).

In the case of `CC(=O)/C(=N\Nc1ccc(Cl)cc1Cl)Sc1cccc2cccnc12`, the Potency is 4.11 µM (active).

Consider `COc1cc(C(=O)NCC(c2ccco2)N2CCCC2)ccc1OCc1ccccc1` (centres undefined), for which the “activity change, negative = growth inhibition” value is -17.8% (inactive).

As for `CCOc1ccc(C(=O)Nc2cc(Cl)ccc2-n2cncn2)cc1OC`, the “activity change, negative = growth inhibition” value is 6.08% (inactive).

As for `Nc1nc(COC(=O)CCC(=O)c2ccc(Cl)cc2)nc(Nc2ccccc2)n1`, the “activity change, negative = growth inhibition” value is -23% (inactive).

Consider `CS(=O)(=O)N(CC(=O)N1CCN(Cc2ccccc2)CC1)c1ccc2c(c1)OCCO2`, for which the “activity change, negative = growth inhibition” value is -6.95% (inactive).

On to `O=C(CN(C(=O)c1csnn1)c1cccc(F)c1)NCc1ccc(F)cc1`, for which the “activity change, negative = growth inhibition” value was -2.72% (inactive).

On to `FC(F)(F)c1cccc(Nc2ncnc3ccccc23)c1`, for which the Potency was 18.4 µM (active).

As to `Cc1ccc(S(=O)(=O)NCc2csc(C)n2)c(C)c1`, the “activity change, negative = growth inhibition” value was 2.86% (inactive).

As to `CN(C)C(=O)c1cc(Br)ccc1Cl`, the “activity change, negative = growth inhibition” value is -9.43% (inactive).

`COc1ccc(-c2cn(-c3ccc(C)cc3)c(=O)n2CC(=O)Nc2ccc(OC)c(OC)c2)cc1`: the “activity change, negative = growth inhibition” value is -11.3% (inactive).

Turning to `NC(=O)c1oc2ccccc2c1NC(=O)CS(=O)(=O)c1ccccc1`, the “activity change, negative = growth inhibition” value is 14.4% (inactive).

As to `CCOc1cc(N2CCOCC2)c(OCC)cc1NC(=O)c1cc(C)nc2ccccc12`, the Potency was 14.6 µM (active).

In the case of `COc1ccc(-c2csc(NC(=O)CCCc3cccs3)n2)cc1`, the “activity change, negative = growth inhibition” value was -3.64% (inactive).

Turning to `CCOC(=O)c1c(S(=O)(=O)Nc2ccc(CN3CCC(C)CC3)cc2)c(C)n(C)c1C`, the “activity change, negative = growth inhibition” value was 6.68% (inactive).

Take `CCc1cccc(CC)c1NC(=S)NCc1ccc2[nH]c(C)cc2c1`: the Potency is 18.4 µM (active).

Regarding `Oc1ccc(/C=N/Nc2ccc(C(F)(F)F)cn2)cc1O`, the Potency was 2.59 µM (active).

As to `C[C@H]1CN([C@@H](C)CO)C(=O)CCCn2cc(nn2)CO[C@@H]1CN(C)S(=O)(=O)c1ccccc1C#N`, the “activity change, negative = growth inhibition” value was -18.8% (inactive).

With `Cc1oc2cc(Br)c(O)c(Br)c2c1C(=O)c1ccccc1`, the “activity change, negative = growth inhibition” value is 0.0436% (inactive).

For the compound `COC(=O)c1c(NC(=O)c2ccccc2F)sc2c1C(C(=O)OC)CC2` (centres undefined), the Potency was 11.6 µM (active).

With `Cc1cccc(N2C(=O)N3[C@H](c4ccc(F)cc4)[C@@H]4C(=O)N(C5CCCCC5)C(=O)[C@@H]4[C@]3(Cc3ccccc3)C2=O)c1`, the “activity change, negative = growth inhibition” value is -7.34% (inactive).

Take `COc1ccccc1-n1cnc2cc(C(=O)NCC3CCCO3)ccc21` (centres undefined): the “activity change, negative = growth inhibition” value is -7.49% (inactive).

In the case of `CCCNCc1cc(OCC)c(OCC(=O)Nc2ccccc2)cc1Br`, the “activity change, negative = growth inhibition” value was -14.8% (inactive).

Take `CSc1ncccc1C(=O)Nc1ccc2c(c1)OCO2`: the “activity change, negative = growth inhibition” value is -15.9% (inactive).

Consider `Cn1c(CCC(=O)Nc2ccccc2F)nnc1SCC(=O)Nc1ccccc1Cl`, for which the “activity change, negative = growth inhibition” value is -3.12% (inactive).

With `CC(=O)c1ccccc1OCc1ccc(C(=O)c2ccccc2)cc1`, the Potency was 16.4 µM (active).

`C=CCC(CC=C)(C(N)=O)c1ccccc1`: the “activity change, negative = growth inhibition” value was -0.515% (inactive).

As for `Cc1cccc(NC(=O)C2CCCN(C(=O)NCc3ccccc3)C2)c1C` (centres undefined), the “activity change, negative = growth inhibition” value is -9.86% (inactive).

With `O=[N+]([O-])c1ccc(C=NN=Cc2ccc([N+](=O)[O-])cc2)cc1`, the “activity change, negative = growth inhibition” value was -11.9% (inactive).

Regarding `COC(=O)c1ccccc1NC(=O)CSc1ccccn1`, the “activity change, negative = growth inhibition” value was -10.7% (inactive).

As to `CCOc1ccccc1NC(=O)CN1CCN(S(=O)(=O)c2ccc(Br)cc2)CC1`, the “activity change, negative = growth inhibition” value was -17.6% (inactive).

As for `COc1ccc(CCNC(=O)CCc2ccccc2O)cc1OC`, the “activity change, negative = growth inhibition” value was -27.5% (inactive).

On to `CN(CC(=O)Nc1c(Cl)cccc1Cl)C(=O)c1ccncc1`, for which the “activity change, negative = growth inhibition” value was -2.4% (inactive).

Take `Cc1nc2sc(C(=O)c3ccccc3)c(N)c2c2c1CCCC2`: the Potency is 20.6 µM (active).

In the case of `COc1cc(C(O)c2nc3ccccc3n2C)cc(OC)c1OC` (centres undefined), the Potency was 18.4 µM (active).

As for `O=C(CSc1nc2ccccc2o1)N1CCN(c2ccccc2)CC1`, the “activity change, negative = growth inhibition” value was -26.2% (inactive).

With `CC(C)(C)c1cc[n+](-c2[nH]c(=O)sc2/C=N/N=C(\[O-])c2ccccc2)cc1`, the “activity change, negative = growth inhibition” value was 1.02% (inactive).

With `COc1ccccc1S(=O)(=O)c1c(C)cc(C)[nH]c1=O`, the “activity change, negative = growth inhibition” value was 3.84% (inactive).

`CCCCCCCCCCCCCCCCO`: the “activity change, negative = growth inhibition” value is 4.89% (inactive).
